Screening results as filed in PubChem BioAssay.
POLK inh = qHTS for Inhibitors of Polymerase Kappa; purified Pol kappa, fluorescent DNA synthesis assay, 10 min; Potency, µM (doses to about 107 µM), for the others: at the top dose activity, negative = inhibition, most hits filed as inhibitors; 0.53% of 400,000 active; note: % is set by controls: 0 for no effect and ±100 for the full control effect
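Here, compound and 10 nM enzyme are combined for 15 min at room temperature; adding 50 nM substrate (final) starts DNA synthesis, tracked by fluorescence at 0 and 10 min against buffer-only wells.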
Pol beta inh = qHTS Assay for Inhibitors of DNA Polymerase Beta | P06746 | Pol beta primer extension/strand displacement, fluorescence kinetic | Potency, µM (highest dose often 114 µM), for the others: top-dose activity change, negative = inhibition, hits mostly inhibitors | 1.3% of 340,000 active; note: % is set by controls: 0 for no effect and ±100 for the full control effect
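Curves were derived by four-parameter Hill fits of normalized qHTS data. The kinetic fluorescent primer-extension read was taken at 0 and 10 min after 50 nM substrate, following a 15 min room-temperature preincubation of 10 nM enzyme with compounds.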
Pol eta inh = qHTS for Inhibitors of Polymerase Eta | 1.2% of 390,000 active | recombinant Pol eta, fluorescent DNA replication assay | Potency, µM (titrated, usually from 114 µM), inactives show at the top dose activity change, negative = inhibition, usual class: inhibitors; note: % is set by controls: 0 for no effect and ±100 for the full control effect
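Fluorescent replication assay: 50 nM final substrate added after a 15 min room-temperature compound preincubation with 10 nM enzyme. Signal taken at 0 min and again at 10 min.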
Pol iota inh = qHTS for Inhibitors of Polymerase Iota. Pol iota fluorescent replication assay, 10 min. DNA polymerase iota (Homo sapiens), Q9UNA4. Potency, µM (highest dose often 115 µM), for the others: at the highest dose activity, negative = inhibition, most hits filed as inhibitors. 1% of 390,000 active. AID 588590, 2011
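Fluorescent replication assay read twice, at 0 min and 10 min after adding 50 nM (final) substrate. Enzyme (10 nM) and compounds were first incubated 15 min at room temperature; enzyme-free buffer wells were negative controls.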
TDP1 block = qHTS Assay for Inhibitors of Tyrosyl-DNA Phosphodiesterase (TDP1); Tyrosyl-DNA phosphodiesterase 1 (Homo sapiens), Q9NUW8; recombinant TDP1, AlphaScreen DNA substrate cleavage; Potency, µM (series often up to 130 µM), for the others: top-dose activity change, negative = inhibition, actives largely listed as inhibitors; 0.28% of 350,000 active; AID 485290, 2010; note: % is set by controls: 0 for no effect and ±100 for the full control effect; nearly all actives have a fitted effect of over 40% in size
Target sequence (Q9NUW8 whole entry, looked up): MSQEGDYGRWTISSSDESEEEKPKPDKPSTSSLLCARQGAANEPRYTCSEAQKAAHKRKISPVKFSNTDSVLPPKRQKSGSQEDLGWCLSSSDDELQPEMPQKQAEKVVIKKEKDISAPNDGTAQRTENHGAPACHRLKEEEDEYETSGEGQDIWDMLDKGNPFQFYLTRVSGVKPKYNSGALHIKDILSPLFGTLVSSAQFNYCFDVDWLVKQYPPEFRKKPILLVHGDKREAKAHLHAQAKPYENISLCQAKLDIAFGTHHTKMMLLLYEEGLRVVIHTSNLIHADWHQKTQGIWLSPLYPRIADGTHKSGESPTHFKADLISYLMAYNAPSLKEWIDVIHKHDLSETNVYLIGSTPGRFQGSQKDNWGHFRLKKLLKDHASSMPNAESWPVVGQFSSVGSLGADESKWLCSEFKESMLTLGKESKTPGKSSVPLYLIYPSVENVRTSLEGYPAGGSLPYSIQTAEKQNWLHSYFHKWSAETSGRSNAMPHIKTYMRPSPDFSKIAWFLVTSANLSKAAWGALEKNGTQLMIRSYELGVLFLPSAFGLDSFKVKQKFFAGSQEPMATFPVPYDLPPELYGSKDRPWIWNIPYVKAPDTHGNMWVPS
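Compounds were preincubated with Tdp1 (1 nM final) for 15 min at room temperature before substrate (15 nM final) started a 5 min reaction; beads (10 ug/ml final) were then added for 10 min before AlphaScreen detection.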
FEN1 inh = qHTS Assay for the Inhibitors of Human Flap endonuclease 1 (FEN1); P39748; Recombinant FEN1 flap cleavage, fluorescence, 15 min; 0.35% of 390,000 active; Potency, µM (top dose mostly 114 µM), inactives show at the top dose activity change, negative = inhibition, usual class: inhibitors; note: % is set by controls: 0 for no effect and ±100 for the full control effect; nearly all actives have a fitted effect of over 65% in size
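Nuclease activity of 10 nM FEN1 was measured after 15 min of room-temperature exposure to titrated compounds, by adding 50 nM flap substrate and reading plates at 0 and 15 min.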
* marks the source's active call; other numbers are inactive results; ? = inconclusive; nt = no result given; ! = not active in a repeat; [ ] = remark or other dose. In the library only some 2.4% were active in any assay of this set; here they are far more common. Calls come from the whole dose curve; as a rule, active = well fitted curve in the direction sought with a large enough effect; inconclusive = small, poorly fitted or top-dose-only effect, or another doubt; inactive = no such curve, though single readings can be large; an effect the other way counts as inactive or inconclusive. Potency is the fitted concentration of half-maximal effect.

SMILES	POLK inh	Pol beta inh	Pol eta inh	Pol iota inh	TDP1 block	FEN1 inh
NC(=O)CSc1nnc(-c2ccco2)n1-c1ccccc1	-1%	-9%	-17%	-10%	nt	14%
CCOc1ccc(CCNC(=O)CN2C(=O)COc3ccc(S(=O)(=O)N(CC)CC)cc32)cc1	-17%	-1%	-6%	32%	6%	5%
CCn1c(C)cc(/C=C2\SC(=O)N(CC(=O)Nc3ccc(C)c(C)c3)C2=O)c1C	-1%	1%	-17%	2%	-1%	-2%
Cc1cccc(N2CCC(N3CCN(C4CCCCC4)C(CCO)C3)CC2)c1C (configuration not stated)	-1%	40µM*	-2%	49%	3%	13%
O=C1C(Cl)=C(Nc2ccc3cn[nH]c3c2)C(=O)c2ccccc21	-25%	?	50µM*	?	9%	?
CN=C1SC(CC(=O)NCCc2ccc(OC)c(OC)c2)C(=O)N1C (configuration not stated)	?	1%	56µM*!	?	2%	-1%
Cc1[nH]n(-c2ccccc2)c(=O)c1/C=N/NC(=O)c1cccc([N+](=O)[O-])c1	5%	14%	-13%	2%	12%	1%
Cc1cc(C(=O)Nc2ccc(Cl)cc2)c(C)n1-c1ccccc1	-10%	0%	-25%	136%	4%	-6%
O=C1N=C(N2CCCC2)S/C1=C\c1ccccc1	1%	8%	-5%	-6%	0%	41%
CCCNC(=O)c1ccc(Cl)cc1Cl	0%	20µM*	-28%	4%	nt	1%
CC(C)Cn1c(-c2ccco2)nc2c(c(=O)c3ccccc3n2C)c1=O	nt	40µM*	nt	nt	-1%	nt
COc1cc(F)c(S(=O)(=O)N2CCCN(S(=O)(=O)c3ccc4c(c3)OCCO4)CC2)c(F)c1	nt	nt	nt	nt	0%	nt
CN1C(=O)S/C(=C/c2cccn2-c2cccc(C(=O)O)c2)C1=O	-32%	?	50µM*	?	nt	-22%
Cc1cccc(NC(=O)CSc2nnc(-c3ccco3)c(-c3ccco3)n2)c1C	32µM*	22µM*	13µM*	2µM*	?	?
O=c1c2nc(Br)n([C@@H]3O[C@@H]4CO[P@@](O)(=S)O[C@H]4[C@H]3O)c2nc2[nH]c(-c3ccccc3)cn12	?	nt	nt	nt	22µM*	nt
CC(=O)Nc1cccc(NC(=O)CSc2ccc(-c3sc(-c4ccccc4)nc3C)nn2)c1	?	5.6µM*	-19%	?	8%	2%
CC(=O)Nc1ccc(NC(=O)c2c(C)nn(-c3ccccc3)c2-n2cccc2)cc1	-22%	1%	-10%	14%	0%	-8%
COc1ccc(/C=N/Nc2cc(C)nc3ccccc23)cc1	-23%	79µM*	?	?	0%	40µM*
Cc1sc2ccccc2[n+]1Cc1ccccc1	10%	nt	nt	14%	nt	-28%
O=C1/C(=C\c2ccco2)SC(=S)N1Cc1ccccc1	-11%	?	?	-2%	8%	-4%
O=C1Nc2ccccc2/C1=C/c1cnc(-c2ccccc2)[nH]1	-30%	22µM*	-30%	?	2%	9%
COc1cc(/C=C2\SC(=S)N(NC(=O)c3cccnc3)C2=O)ccc1O	?	?	?	16µM*	0%	-32%
